High-throughput results: PubChem BioAssay, several laboratories
Shown are actives, neighbours in structure and some others; about 1.9% of the full set was active somewhere.
KLF5 inh – kruppel-like factor 5 inhibition | DLD-1 KLF5 promoter-luciferase reporter, luminescence | inhibition, % at 5 µM | hit rate 0.23% among 290,000 | AID 1700;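 active = inhibition above a per-plate limit of that plate's mean compound inhibition plus 3 SD, cut at about 60% in these data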;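 also: higher means less KLF5 promoter-driven luciferase light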
APP 5UTR inh – APP translation inhibition; SH-SY5Y APP 5'UTR-luciferase reporter, luminescence; inhibition, % at 2 µM; hit rate 0.82% among 190,000; AID 1285;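 active = inhibition above a set limit, derived from the sample mean plus 3 SD, cut at about 45% in these data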
BaF3 tox – parental Ba/F3 viability inhibition as JAK2V617F counter-screen; AID 1486; hit rate 1.1% among 220,000; inhibition, % at 5.6 µM; CellTiter-Glo ATP luminescence;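 active = inhibition above a per-campaign cutoff, the mean inhibition of all tested compounds plus 3 SD, cut at about 27% in these data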
IEC-6 cytotox – kills IEC-6 intestinal cells in KLF5 counter-screen. IEC-6 cytotoxicity, luminescence viability. inhibition, % at 5 µM. hit rate 0.78% among 290,000. AID 1825; in the data active = inhibition above about 22%
Ba/F3 V617F tox – lowers viability of Ba/F3 cells expressing EpoR and JAK2V617F. hit rate 1.1% among 220,000. ATP luminescence. inhibition, % at 5.6 µM;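 active = inhibition above the campaign mean plus 3 SD over all tested compounds, cut at about 24% in these data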;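 also: cytokine-independent growth of Ba/F3 cells driven by EpoR plus mutant JAK2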
Each line names hits and unclear results; the compound was inactive in the other large screens.

CC(SCc1ccccc1)C(=O)Nc1ccc(F)cc1 (stereo unspecified)	none
CC(CNc1nc2ccc(Cl)cc2n2cnnc12)c1ccccc1 (stereo unspecified)	none (no result: APP 5UTR inh, BaF3 tox, Ba/F3 V617F tox)
C=CCCC(=O)Nc1nc(C)c(-c2csc(Nc3cc(OC)ccc3OC)n2)s1	APP 5UTR inh 53, BaF3 tox 59, Ba/F3 V617F tox 34
CN(C)c1ccc(/C=N/NC(=O)COc2ccccc2)cc1	none
O=C(O)c1ncn(Cc2ccc(Br)cc2)c1C(=O)O	none
CC[n+]1ccc(C)c2cc(S(=O)C(F)(F)F)ccc21 (stereo unspecified)	BaF3 tox 27.2
CN1CCN(c2ccc([N+](=O)[O-])cc2C(=O)c2ccc(Br)cc2)CC1	APP 5UTR inh 69
Cc1cc(=O)[nH]c(SCC(=O)N2CCCc3ccccc32)n1	APP 5UTR inh 65
Cc1cc(C)cc(C(=O)OCC(=O)NCc2cccs2)c1	none
NC(=O)c1ccc(NC(=O)COC(=O)CC(NC(=O)c2ccccc2Cl)c2ccccc2)cc1 (stereo unspecified)	none
COc1ccc(C(=O)c2cc([N+](=O)[O-])ccc2N2CCN(C)CC2)cc1	APP 5UTR inh 65, BaF3 tox 85, IEC-6 cytotox 74, Ba/F3 V617F tox 74
Cc1nc2ccccn2c1CN(C)C(=O)C1CCC(=O)N(CCc2cccc(F)c2)C1 (stereo unspecified)	none (no result: APP 5UTR inh, BaF3 tox, Ba/F3 V617F tox)
CC(=O)N(Cc1cccnc1)Cc1cc2ccc(C)cc2[nH]c1=O	BaF3 tox 95.4
Cc1ccc(OCc2cc(C(=O)N3CCC(C(O)C(C)C)CC3)no2)cc1C (stereo unspecified)	none (no result: APP 5UTR inh, BaF3 tox, Ba/F3 V617F tox)
COc1cccc(C(=O)C2=NN(C(C)=O)CC2c2ccco2)c1 (stereo unspecified)	BaF3 tox 38.5
Cn1c(O)c(C=NCC2CCNCC2)c(=O)n(C)c1=O	BaF3 tox 93
CCOC(=O)c1ccc(-c2ccc(C3Nc4ccccc4C(=O)N3O)o2)cc1 (stereo unspecified)	none
C#CC[N+](C)(C)CCCCCCCCC	BaF3 tox 61.6, Ba/F3 V617F tox 82.3
Cc1ccc(-c2cn(-c3ccc(SC(F)F)cc3)c3[n+]2CCC3)cc1	BaF3 tox 66, Ba/F3 V617F tox 67
O=[N+]([O-])c1cc(CN2CCOCC2)c2cccnc2c1O	none
O=C(Nc1nnc2n1CCS2)c1ccc(Br)o1	none (no result: APP 5UTR inh, BaF3 tox, Ba/F3 V617F tox)
COC(=O)c1ccc(-c2n[nH]c(=O)c3ccccc23)cc1	none
CC/C(=N\NC(=O)c1ccncc1)C12CC3CC(CC(C3)C1)C2	APP 5UTR inh 52
CC1(C)CC(N2CCN(CCO)CC2)=CC(=S)N1	none (no result: APP 5UTR inh)
Cc1cc(C(=O)NN)c(Cl)cc1Cl	none (no result: APP 5UTR inh)
COc1ccc(C2C(C#N)=C(N)Oc3cc(N)ccc32)cc1 (stereo unspecified)	none (no result: APP 5UTR inh, BaF3 tox, Ba/F3 V617F tox)
C=CCn1ccc(O)c(Cc2ccc(Cl)cc2)c1=O	none (no result: APP 5UTR inh, BaF3 tox, Ba/F3 V617F tox)
COc1ccc(NC(=O)Cc2ccccc2F)cn1	none
O=C(O)CCN=CC1=C(O)CC(c2ccccc2)CC1=O (stereo unspecified)	none (no result: APP 5UTR inh, BaF3 tox, Ba/F3 V617F tox)
COc1cccc(S(=O)(=O)NCc2ccc(C(=O)Nc3ccc(Cl)cc3)cc2)c1	none
Cn1c(SCCOc2ccccc2Cl)nnc1-c1cccs1	BaF3 tox 37.1, Ba/F3 V617F tox 34.9
Cc1ccc(C(=O)NC(=S)N2CCN(C)CC2)cc1	APP 5UTR inh 51.6
COCCn1c(SCC(=O)N2CCCc3ccccc32)nc2ccccc2c1=O	BaF3 tox 60
CCOc1ccccc1C(=O)N/N=C/c1coc2ccc(Cl)cc2c1=O	none (no result: APP 5UTR inh, BaF3 tox, Ba/F3 V617F tox)
CCc1nc(SCC(=O)Nc2sc(C)c(C)c2C(=O)OC)c2ccccc2n1	none
N#Cc1c(NC(=O)c2ccccc2)sc2c1CCC2	BaF3 tox 28, Ba/F3 V617F tox 37
Cc1ccc(-n2nnnc2-c2cccc(C)c2)cc1	none
CCOC(=O)c1c(C)[nH]c2cc(Br)c(O)cc12	APP 5UTR inh 55
Cc1cc(NC(=O)CCC(=O)N(Cc2ccco2)C2(C(=O)NC3CCCC3)CCCCC2)no1	none (no result: APP 5UTR inh, BaF3 tox, Ba/F3 V617F tox)
Clc1ccc(C[n+]2cc(-c3ccccc3)n3c2CCCCC3)c(Cl)c1	BaF3 tox 79.3, Ba/F3 V617F tox 85.6
O=C(COc1ccc(-n2cnnn2)cc1)NC1CCCCC1	APP 5UTR inh 74
COc1ccccc1N(C)C(=O)c1cc(S(=O)(=O)N2CCCC2)cn1C	none (no result: APP 5UTR inh, BaF3 tox, Ba/F3 V617F tox)
OCCNc1c2ccccc2nc2c(F)c(F)c(F)c(F)c12	APP 5UTR inh 87
O=C(O)c1ccccc1N/N=C/c1c(Sc2nnnn2-c2ccccc2)nc2ccccn2c1=O	none (no result: APP 5UTR inh)
Cc1ccnc(N2C(=O)c3cccc4c([N+](=O)[O-])ccc(c34)C2=O)c1	BaF3 tox 36
COc1ccc(C2C(C#N)=C(N)Oc3c2ccc2cccnc32)cc1OC (stereo unspecified)	APP 5UTR inh 92.3, BaF3 tox 76.3, Ba/F3 V617F tox 77.7
COc1cc(OC)c(C2N(C)c3ccccc3N2C)cc1OC	BaF3 tox 59, Ba/F3 V617F tox 53
COc1ccc(C(=O)c2cc([N+](=O)[O-])ccc2N2CCCC2)cc1	APP 5UTR inh 61
COc1cc(-c2nnc(CSc3nnc(Nc4ccc(Oc5ccccc5)cc4)s3)o2)cc(OC)c1OC	none
CN[C@H]1CCc2cc(OC)c(OC)c(OC)c2-c2ccc(N(C)CC(OC)OC)c(=O)cc21	none (no result: APP 5UTR inh, BaF3 tox, Ba/F3 V617F tox)
O=S1(=O)CCC(NC(=S)NC2CCS(=O)(=O)C2)C1 (stereo unspecified)	BaF3 tox 39, Ba/F3 V617F tox 52
Cc1nc(-c2cc(-c3nc(-c4cc(C(F)(F)F)cc(C(F)(F)F)c4)no3)no2)cs1	none (no result: APP 5UTR inh)
COc1ccc(-n2c(CCC(=O)O)ccc2-c2ccccc2)cc1	BaF3 tox 29
COc1cc(C(=O)N/N=C(\c2ccccc2)c2ccccn2)cc(OC)c1OC	APP 5UTR inh 82
O=C(Nc1nc(-c2ccccn2)cs1)c1cc(Cl)ccc1[N+](=O)[O-]	KLF5 inh 64.2, APP 5UTR inh 75.9, BaF3 tox 60.7, IEC-6 cytotox 83.1, Ba/F3 V617F tox 71.7
c1ccc(-c2cn(-c3ccccc3)c3[n+]2CCS3)cc1	BaF3 tox 63, Ba/F3 V617F tox 69
Cc1ccc(NC(=S)/N=C(\N)Nc2nc(C)c3cc(C)c(C)cc3n2)cc1C	BaF3 tox 38.0
C=COc1ccc(N2C(=O)c3ccccc3OC2C)cc1 (stereo unspecified)	none (no result: APP 5UTR inh, BaF3 tox, Ba/F3 V617F tox)
COc1ccccc1C(=O)NCC(=O)N/N=C/c1ccc([N+](=O)[O-])cc1	BaF3 tox 48
Nc1ccc2nc(-c3ccc(N)c(Cl)c3)[nH]c2c1	none
Oc1ccc(/C=N/N=C/c2ccc(O)c(O)c2)cc1O	none (no result: APP 5UTR inh, BaF3 tox, Ba/F3 V617F tox)
COc1cccc(CN(C)C(=O)/C=C/c2ccc(S(=O)(=O)N3CCCCCC3)cc2)c1	none (no result: APP 5UTR inh, BaF3 tox, Ba/F3 V617F tox)
CC(=O)Nc1ccc(S(=O)(=O)N2CCN(C(=O)c3ncoc3-c3ccc(F)cc3)CC2)cc1	none (no result: APP 5UTR inh, BaF3 tox, Ba/F3 V617F tox)
COc1ccc(Br)cc1C(C[N+](=O)[O-])c1c(N)n(C)c(=O)n(C)c1=O (stereo unspecified)	BaF3 tox 36.2, Ba/F3 V617F tox 66.2 (no result: APP 5UTR inh)
CCOc1ccc(-n2c(-c3ccccc3)c[n+]3c2CCC3)cc1	BaF3 tox 68, Ba/F3 V617F tox 79
